Growth data for 13 molecules are collected here from PubChem BioAssay (NCI).

This is part of a sample that, as a whole, favours compounds with a hit. Of some 83,000 tested, about 20% had one in any assay.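 Compound tested at a single concentration for 48 hours in 96-well plates; a percent growth value below 10 was scored as active.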 Calls of active or inactive are those of the source.

The subject of this assay is MALME-3M melanoma. Nature of the assay: NCI-60 one-dose screen, 48 h (100 = growth as untreated, 0 = no growth, -100 = all killed). Conditions: 10 µM unless noted.
Take `COc1ccc(C(=O)/C=C/c2ccc(OCc3ccccc3)c(OC)c2)cc1OC`: the growth is 71.5% (inactive).
In the case of `O=C(N=Nc1c(O)[nH]c2ccc([N+](=O)[O-])cc12)c1ccc2nc(-c3ccccc3)[nH]c2c1` it was 30.7% (inactive).
Then `C/C(=N\N=C\c1cc([N+](=O)[O-])ccc1Cl)c1ccc2c(c1)Nc1ccccc1S2`, with 74.2% (inactive); and `C=C1CCC2C3(C)COC(c4ccc(F)cc4)OC3CCC2(C)C1C/C=C1/C(=O)OCC1O` (stereo not drawn), with -71.9% (active).
Then `CCCSc1nc(NCCc2c[nH]c3ccccc23)c(C#N)c(-c2ccc(OC)cc2)n1`, with 83.1% (inactive); and `N/C(=N\c1nc2ccccc2s1)NC(=O)Nc1ccccc1Br`, with -12.5% (active); and `O=C(Cn1c2c(sc1=O)[C@H]1[C@@H](O)[C@@H](O)[C@H](O)[C@@H]1CS2)N1CCOCC1`, with 98.8% (inactive).
Take `COC(=O)/C=C/c1cccc2c1C(=O)NC(C)(c1cc3ccccc3oc1=O)N2` (stereo not drawn): the growth was 58.7% (inactive).
With `Brc1ccc(-c2n(Cc3ccc4ccccc4c3)c(-c3ccccc3)c(-c3ccccc3)[n+]2Cc2ccc3ccccc3c2)cc1`, the growth is -91% (active).
On to `COc1ccc(NC(=O)Cn2c3c(sc2=O)[C@H]2[C@@H](O)[C@@H](O)[C@H](O)[C@@H]2CS3)cc1`, for which the growth is 102% (inactive).
For `Cc1cc2nc3c4ccccc4n(CCCN(C)C)c3nc2cc1C`, the growth is -89.6% (active).
Take `O=S(=O)(Nc1cccc(-n2cnc3cc(-c4ccc(O)cc4)ccc32)c1)C1CC1`: the growth is 46.1% (inactive).
Then `CN(C)c1ccnc(CNCCSC2(c3ccc(C(F)(F)F)cc3)c3ccccc3C=Cc3ccccc32)c1`, with -89.7% (active).
